Here are results for 48 molecules from PubChem BioAssay AID2685 (National Center for Advancing Translational Sciences (NCATS), 2010).

Out of some 320,000 compounds screened, about 2,100 (0.66%) were called active. Another 53% or so got no clear call; they are omitted. The call rests on the fitted dose curve; in most records, active means well fitted inhibition curve with a large enough effect in the signal ratio, with a control signal flat (not every such curve was filed as active); inconclusive means small, poorly fitted or top-dose-only effect, or effect the other way, or a change in a side signal; inactive means flat fitted curve, though single readings scatter; the % refers to the signal ratio. The sample as a whole holds a higher share of actives than the screen did.
Potency means the concentration at half of the fitted maximal effect.

A short description of this experiment: qHTS Assay for Lipid Storage Modulators in Drosophila S3 Cells.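 On cell number change: cells counted by Cell Tracker Red CMTPX staining in the red channel.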 On lipid storage change, negative = inhibition: on the % scale 0 is the no-effect control and ±100 the full control effect. Particulars: BODIPY lipid droplet fluorescence, 18-24 h, cells fed with added oleic acid; cell number change: measured here: cell count max response; series mostly up to 46.1 µM; lipid storage change, negative = inhibition: at the top concentration. An excerpt: NIH Molecular Libraries Probe Production Centers Network [MLPCN] NIH Chemical Genomics Center [NCGC] MLPCN Grant: 1 R03 MH085686-01 Assay Submitter (PI): Beller, Mathias; Max-Planck-Institut fur Biophysikalische Chemie NCGC Assay Overview: Storing lipids as a reservoir for energy or the anabolism of elementary metabolites is a common feature of probably all cells and is conserved from bacteria to humans. The universal cellular lipid storage organelle is the so-called lipid storage droplet (LD). Although ubiquitous, LDs share a simple structure composed of a hydrophobic core that harbors the storage lipids, which is shielded by a droplet-specific phospholipid monolayer to which proteins are attached. The current model of LD biogenesis involves an incorporation of the lipid core into the membrane leaflets of the endoplasmic reticulum (ER) followed by a subsequent budding-like maturation of a LD, which ultimately pinches off. Once released, LD volume can increase by localized lipogenesis or fusion of existing droplet. Storage lipids are re-mobilized enzymatically by lipase activity. Lipase regulation in the adipocyte is heavily studied and involves multiple components including catecholamine signaling, the LD-associated proteins Perilipin and comparative gene identification (CGI-58) and at least two lipases named hormone sensitive lipase (HSL) and adipocyte triglyceride lipase (ATGL). LD regulation outside of the adipocyte is poorly understood and only few components are known. However, there is an urgent need to learn more about ectopic fat depots as mislocalized storage of lipids, for example in the liver or muscle, is an eminent health problem associated with insulin resistance or the metabolic syndrome. We developed a laser-scanning cytometer assay to enable 1,536-well screening and combined the results of the small molecules screen with an RNAi database based on lipid storage.
Triacsin C (Sigma-Aldrich T-4540), an inhibitor of long-chain fatty acyl CoA synthetase that blocks synthesis of triglycerides, was used as a positive control for lipid under-storage. A total of 23 nL of compound solution of different concentrations were transferred to the assay plates using a Kalypsys pin tool equipped with a 1,536-pin array containing 10-nL slotted pins (FP1S10, 0.457-mm diameter, 50.8 mm long; V&P Scientific). One microliter of oleic acid (400 uM) was added, and the plate was lidded with stainless steel rubber gasket lined lids containing pinholes. […] Fluorescence was detected by excitation of the fluorophores with a 488-nm laser on an Acumen Explorer (TTP Lab Tech). The total intensity in channel 2 (500-530 nm) reflected lipid droplet accumulation. Cells were detected using channel 3 (575-640 nm) with 5-um width and 100-um depth filters. The ratio of the number of objects in PMT channel 2 over the number of objects in PMT channel 3 was also calculated. Percent activity was computed relative to an internal control (100% inhibited lipid droplet deposition due to the presence of 20 uM Triacsin C), which was added to 32 wells/plate.
For the molecule `O=[N+]([O-])c1ccc(-c2ccc(/C=N/Nc3nc(NCc4ccccc4)nc(N4CCOCC4)n3)o2)cc1`, the Potency is 18.4 µM (active) and the cell number change turned out to be 14.1%.

For the molecule `COc1ccc(F)cc1S(=O)(=O)NC1CCCCCC1`, the call was inactive.

For `CCC(C)Oc1nc2c(c(=O)n(C)c(=O)n2C)n1C` (centres undefined), the “lipid storage change, negative = inhibition” value is 5.16% (inactive) and the cell number change was 14.8%.

Regarding `COC(=O)c1cc(-c2ccccc2)c2c(=O)n(C)c(=O)n(C)c2n1`, the call was inactive and the cell number change is 0.987%.

Turning to `Cc1ncc(CO)c(/C=N/NC(=O)c2ccccc2Br)c1O`, the “lipid storage change, negative = inhibition” value is -8.28% (inactive) and the cell number change came out at 0.48%.

Turning to `CCOc1ccc(C(=O)NCC(=O)OCc2ccc(F)cc2Cl)cc1`, the “lipid storage change, negative = inhibition” value is 8.58% (inactive) and the cell number change was 13.4%.

As for `CCc1ccc(OCC(=O)Nc2ccc3c(c2)COC3=O)cc1`, the “lipid storage change, negative = inhibition” value is 16% (inactive) and the cell number change came out at 8.42%.

For the molecule `Cc1cccc(C)c1OCC(=O)N1CC2(C)CC1CC(C)(C)C2` (centres undefined), the call was inactive and the cell number change is 24%.

For the molecule `CC(=O)N1CCN(c2ccc(NC(=O)c3ccco3)cc2)CC1`, the call was inactive and the cell number change turned out to be -9.52%.

On to `Cc1cccc(N2CCN(C(=O)COc3ccc4c(c3)CCC4)CC2C)c1` (centres undefined), for which the Potency is 2.06 µM (active) and the cell number change stood at -2.19%.

For the molecule `O=C(Nc1ccc2oc(-c3cccnc3)nc2c1)c1ccco1`, the call was inactive and the cell number change was found to be -3.59%.

Consider `Cc1ccc(-c2cccc(C3CC=CC4C3C(=O)N(Cc3ccccc3)C4c3ccc(C(F)(F)F)cc3)c2)cc1` (centres undefined), for which the outcome was inactive and the cell number change came to 0.818%.

Turning to `O=C(CN1C(=O)S/C(=C\c2ccccc2)C1=O)NC1CCS(=O)(=O)C1` (centres undefined), the Potency was 20.6 µM (active).

`CCOc1ccccc1NC(=S)NC1CC2CCC1C2` (centres undefined): the “lipid storage change, negative = inhibition” value is 8.44% (inactive) and the cell number change amounted to 6.16%.

As for `CN1CCN(C(=O)C2=C[C@@H](c3csc4ccccc34)C[C@@H](OCc3ccc(CO)cc3)O2)CC1`, the “lipid storage change, negative = inhibition” value was 6.22% (inactive) and the cell number change was 5.1%.

On to `C=CCn1c(CCNC(=O)c2ccc(Cl)c(Cl)c2)nnc1SCCOc1ccc(OC)cc1`, for which the “lipid storage change, negative = inhibition” value was 2.78% (inactive) and the cell number change was -3.68%.

Take `Cc1cccc(NC(=S)NC(C)C(c2ccccc2)N2CCN(C)CC2)c1C` (centres undefined): the “lipid storage change, negative = inhibition” value is -11.9% (inactive) and the cell number change amounted to -10.3%.

For the molecule `O=C(Nc1ccc(N2CCN(C(=O)c3ccco3)CC2)cc1)c1ccco1`, the “lipid storage change, negative = inhibition” value is 0.808% (inactive) and the cell number change worked out at 25.3%.

Regarding `COc1ccc(-c2noc(C3CCCN(C(=O)c4ccc(C)cc4)C3)n2)cc1` (centres undefined), the “lipid storage change, negative = inhibition” value was 4.74% (inactive) and the cell number change is 10.5%.

On to `O=C(Nc1nc(-c2cccs2)c(C(=O)C(F)(F)F)s1)c1ccccc1`, for which the “lipid storage change, negative = inhibition” value was -1.08% (inactive).

In the case of `COc1ccc(C(=O)NNC(=O)c2cc3cc(OC)ccc3oc2=O)cc1`, the “lipid storage change, negative = inhibition” value was 0.203% (inactive) and the cell number change is 12.8%.

For the molecule `O=C(O)/C=C/C(=O)NC1CCC(CC2CCC(NC(=O)/C=C/C(=O)O)CC2)CC1` (centres undefined), the “lipid storage change, negative = inhibition” value was 5.98% (inactive) and the cell number change is 16.5%.

Turning to `CCCCC1C(=O)CC[C@H]2[C@@H]1CC(=O)[C@@H]2C/C=C\CCCC(=O)O` (some centres undefined), the Potency was 9.2 µM (active) and the cell number change was -6.62%.

As to `COc1ccc(N2CCN(C(c3ccc4ncccc4c3)c3nnnn3C(C)C)CC2)cc1` (centres undefined), the “lipid storage change, negative = inhibition” value is -0.518% (inactive) and the cell number change was 3.49%.

Regarding `O=C(Cc1ccccc1)N/N=C/c1ccc[nH]1`, the “lipid storage change, negative = inhibition” value is 1.93% (inactive) and the cell number change turned out to be 7.79%.

Consider `CCCCN1C(=O)NC(NC(=O)C2CC2)(C(F)(F)F)C1=O` (centres undefined), for which the “lipid storage change, negative = inhibition” value is 0.363% (inactive) and the cell number change was 15%.

Regarding `CN1C(=O)C(O)(CC(=O)/C=C\c2ccc3c(c2)OCO3)c2ccccc21` (centres undefined), the Potency is 0.366 µM (active) and the cell number change is -43.9%.

`CCOc1ccc(CCNC(=O)C2CCCN(S(=O)(=O)N3CCOCC3)C2)cc1OCC` (centres undefined): the “lipid storage change, negative = inhibition” value is -4.66% (inactive) and the cell number change is 0.288%.

As to `CCNC(=O)n1nccc1C(C)Oc1ccccc1` (centres undefined), the “lipid storage change, negative = inhibition” value is 7.19% (inactive) and the cell number change stood at 17.8%.

As to `CC(C)c1ccc(/C=C2\SC(=O)N(CC(=O)NC3CCS(=O)(=O)C3)C2=O)cc1` (centres undefined), the Potency was 2.59 µM (active) and the cell number change was -27.6%.

Regarding `CC(C)(C)c1ccc(/C=C/C(=O)O)s1`, the “lipid storage change, negative = inhibition” value is -12.3% (inactive) and the cell number change was determined as 0.873%.

`O=C(CNC(=O)c1ccc(Br)o1)Nc1ncccc1O`: the “lipid storage change, negative = inhibition” value is 16.8% (inactive).

In the case of `COc1ccc(-n2ncc(C(C)NS(=O)(=O)c3cc(F)ccc3C)c2C)cc1` (centres undefined), the Potency is 9.2 µM (active) and the cell number change was -20.2%.

Consider `O=C(COC(=O)c1c(Cl)cccc1Cl)NC1CCCCC1`, for which the “lipid storage change, negative = inhibition” value is 3.06% (inactive).

In the case of `Cc1cc(Oc2nnnn2-c2ccccc2)ccc1Cl`, the “lipid storage change, negative = inhibition” value is -2.18% (inactive).

For `COc1nc2ccccc2nc1CCC(=O)O`, the result was inactive and the cell number change came out at -4.36%.

On to `Cc1ccc(Cn2c(=N)c(C(=O)NCCN3CCOCC3)cc3c(=O)n4ccccc4nc32)cc1`, for which the “lipid storage change, negative = inhibition” value is -18.6% (inactive) and the cell number change is 21.5%.

Turning to `CC(C)CC(=O)N1CCN(Cc2ccc(Cl)cc2)CC1`, the “lipid storage change, negative = inhibition” value is 10.9% (inactive) and the cell number change was 1.4%.

As to `COc1cccc(NC2=NC3(CCCCC3)N=C(N)N2)c1`, the Potency was 6.51 µM (active) and the cell number change amounted to 5.89%.

As to `COC(=O)C(NC(=O)c1ccc(F)cc1)(Nc1ncc(S(=O)(=O)c2ccc([N+](=O)[O-])cc2)s1)C(F)(F)F` (centres undefined), the “lipid storage change, negative = inhibition” value is 5.96% (inactive) and the cell number change was 0.5%.

As to `COC(c1ccccc1)c1nnc(CCC(=O)N2CCN(C3CCCC3)CC2)o1` (centres undefined), the molecule was classed as inactive and the cell number change was 22.7%.

As for `O=C(NCC(c1ccccc1Cl)N1CCCC1)C1CCN(C(=O)Nc2ccccc2)CC1` (centres undefined), the Potency is 6.51 µM (active) and the cell number change was -29.1%.

Consider `O=C(Nc1ccc(C(=O)Oc2ccccc2)c(O)c1)c1ccccc1`, for which the “lipid storage change, negative = inhibition” value was -0.0459% (inactive) and the cell number change is -6.44%.

As to `C[C@H](NC(=O)[C@H]1N2C(=O)c3ccccc3C2SC1(C)C)C(=O)N1CCC[C@H]1C(=O)O` (some centres undefined), the “lipid storage change, negative = inhibition” value was 26.5% (inactive).

With `Cn1ccsc1=NC(=O)c1cccc(OC(F)F)c1`, the “lipid storage change, negative = inhibition” value was 26.6% (inactive) and the cell number change came out at -7.04%.

For `CCOc1ccc(S(=O)(=O)N2CCCC(C(=O)N3CCOCC3)C2)cc1Cl` (centres undefined), the molecule was called inactive and the cell number change is 16.4%.

Turning to `O=S(=O)(NC(=NCc1ccccc1)c1ccccc1)c1ccc(Br)cc1`, the “lipid storage change, negative = inhibition” value was -17.1% (inactive) and the cell number change was 2.37%.

On to `O=C(N/N=C/c1ccc([N+](=O)[O-])o1)C(=O)Nc1ccc(C(=O)O)cc1`, for which the “lipid storage change, negative = inhibition” value was 13.1% (inactive) and the cell number change is 8.32%.
